Source: article PMC4336329 (PLoS ONE, 2015)
Among all 310,000 compounds or so, about 14,000 (4.5%) showed an effect of 50% or more. The effect is printed as a negative number. The entries come from a sample that favours strong results as a whole.

target: human ether-à-go-go-related gene (hERG) potassium channel (human, UniProt Q12809); assay: primary screen, population patch clamp on CHO cells stably expressing hERG; higher = less effect of the substance
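Also: peak tail current of the secondary pulse compared with the same well before compound.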

human ether-à-go-go-related gene (hERG) potassium channel, sequence (Q12809 whole entry, looked up): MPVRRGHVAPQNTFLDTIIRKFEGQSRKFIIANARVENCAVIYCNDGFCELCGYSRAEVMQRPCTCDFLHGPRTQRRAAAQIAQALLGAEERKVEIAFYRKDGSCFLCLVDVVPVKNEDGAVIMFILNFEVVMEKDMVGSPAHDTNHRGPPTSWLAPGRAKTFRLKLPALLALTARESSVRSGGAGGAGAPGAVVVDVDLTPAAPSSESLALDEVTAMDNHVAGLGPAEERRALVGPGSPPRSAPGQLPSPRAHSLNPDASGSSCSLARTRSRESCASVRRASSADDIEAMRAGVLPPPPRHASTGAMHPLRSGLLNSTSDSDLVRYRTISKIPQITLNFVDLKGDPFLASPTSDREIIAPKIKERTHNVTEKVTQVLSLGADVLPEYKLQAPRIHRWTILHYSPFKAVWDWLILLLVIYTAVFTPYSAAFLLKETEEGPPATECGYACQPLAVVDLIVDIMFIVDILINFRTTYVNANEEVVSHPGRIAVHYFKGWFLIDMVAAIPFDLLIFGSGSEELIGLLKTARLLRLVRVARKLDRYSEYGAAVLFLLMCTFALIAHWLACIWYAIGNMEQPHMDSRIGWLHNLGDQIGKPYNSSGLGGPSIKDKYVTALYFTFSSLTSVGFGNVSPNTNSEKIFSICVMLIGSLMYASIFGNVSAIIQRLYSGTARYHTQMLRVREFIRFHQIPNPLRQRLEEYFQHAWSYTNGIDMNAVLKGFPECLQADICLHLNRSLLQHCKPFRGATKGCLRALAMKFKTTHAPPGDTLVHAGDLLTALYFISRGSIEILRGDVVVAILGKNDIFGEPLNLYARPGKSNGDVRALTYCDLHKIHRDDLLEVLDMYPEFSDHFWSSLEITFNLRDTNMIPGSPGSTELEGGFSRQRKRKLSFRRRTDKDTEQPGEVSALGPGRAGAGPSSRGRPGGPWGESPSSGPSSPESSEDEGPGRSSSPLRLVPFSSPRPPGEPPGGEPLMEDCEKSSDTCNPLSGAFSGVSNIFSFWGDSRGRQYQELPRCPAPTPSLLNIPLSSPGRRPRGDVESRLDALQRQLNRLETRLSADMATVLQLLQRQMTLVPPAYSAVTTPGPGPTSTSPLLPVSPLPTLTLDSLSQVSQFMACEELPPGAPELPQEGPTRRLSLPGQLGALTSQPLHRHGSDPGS

SMILES	hERG current change (%, negative = inhibition) at 10uM [%]
COC(=O)Nc1sc2c(c1C(N)=O)CCCCCC2	11.9
Cc1ccc(S(=O)(=O)N2CCC(=O)N(CCOCc3ccc(Cl)cc3)CC2)cc1	-60.1
O=C(Nc1ccc(S(=O)(=O)NC2=NCCCCC2)cc1)c1ccco1	2.7
COc1cccc(NC(=O)c2cnsn2)c1	3.19
CCOC(=O)c1ccc(COC(=O)CNC(=O)CNC(=O)Cc2ccccc2)cc1	-57.2
CCOC(=O)C1CCN(S(=O)(=O)c2ccc(OC)c(Cl)c2)CC1	9.79
COc1cccc(C(=O)NC2CC3CCCC(C2)N3S(=O)(=O)c2ccccc2)c1 (centres unmarked)	-75.8
CC(=O)c1ccc(-n2cc(-c3ccc(C(C)(C)C)cc3)[n+]3c2SCCC3)cc1.[Br-]	-30.1
COc1cc2cc(CN(CCN3CCCC3)C(=O)Nc3ccccc3Cl)c(=O)[nH]c2cc1OC	-6.16
CC1(C)Cn2c(nnc2-c2ccccc2)S1	14.1
O=C(NCc1ccccn1)C1CCN(S(=O)(=O)N2CCCC2)CC1	-8.11
CCOC(=O)C1CCN(C(=O)COc2cc(C)c(Br)c(C)c2)CC1	-43.2
Cc1cccc(CN2CCC(C(=O)Nc3cccc(-c4cccc(F)c4)c3)CC2)n1	-74
O=C(CSc1nnc(-c2ccco2)n1Cc1ccco1)Nc1ccccc1	-70.7
Cc1nc2ccsc2c(=O)n1-c1cccc(Cl)c1	14.4
CC1CCN(CCOc2ccc(C(=O)c3ccccc3)cc2)CC1.O=C(O)C(=O)O	-47.5
Cl.O=C(C1CCN(S(=O)(=O)c2cccs2)CC1)N1CCN(Cc2ccccc2)CC1	3.79
Cc1ccc2[nH]c3nc(SCCN4CCOCC4)nnc3c2c1	8.91
N#Cc1nc(-c2ccco2)oc1N1CCN(C(c2ccccc2)c2ccccc2)CC1	-0.82
Cc1cc(N2CCN(C(=O)OC(C)(C)C)CC2)n2ncnc2n1	-27.5
Cc1ccccc1C(=O)Nc1ccnn1C1CCN(CCCc2ccccc2)CC1	-78.4
O=C(c1cc2cc([N+](=O)[O-])ccc2oc1=O)N1CCOCC1	-0.062
Cc1csc2ncc(C(=O)NCCC(c3ccccc3)c3ccccc3)c(=O)n12	-0.968
Cc1cc(O)cc(C)c1Cl	-2.78
Cc1ccccc1NC(=O)COc1ccc(Br)cc1CNCCCO.Cl	-15.6
Cc1ccc2c(c1)N(C(=O)CCC(=O)NCc1cccc(F)c1)CCO2	-5.21
O=C(CN1CCN(c2ccc([N+](=O)[O-])cc2)CC1)Nc1nccs1	-65.6

SMILES	hERG current change (%, negative = inhibition) at 10uM [%]
COc1ccccc1C(=O)Nc1cc(C)on1	7.07
CC(C)OC(=O)CSc1nnc2c(n1)[nH]c1ccc(F)cc12	8.22
O=C(CNc1ccc2ccccc2c1)N/N=C/c1ccncc1	-8.31
CN1C(c2ccc(F)cc2)=CS/C1=C(\C#N)c1nnc2n1-c1ccccc1SC2	-45.5
COc1ccc(/C=C/C(=O)NCC(=O)N/N=C/c2cccnc2)cc1	-14.9
CC12CCC(C(=O)Nc3ccccc3Br)(C/C1=N\O)C2(C)C (centres unmarked)	4.44
O=C(COC(=O)c1ccccc1NS(=O)(=O)c1cccs1)NCC12CC3CC(CC(C3)C1)C2	5.15
CC1(C)Cc2c(c(N3CCCC3)nc3sc4c(N5CCNCC5)ncnc4c23)CO1	-35.2
CN1C(=O)C(=Cc2cc([N+](=O)[O-])ccc2N2CCCCC2)C(=O)N(C)C1=O	19.3
COC(=O)C1CC(O)CN1C(=O)c1ccco1 (centres unmarked)	10.6
O=C(CN1CCN(CC(=O)Nc2ccccc2Cl)CC1)Nc1ccc(F)c(F)c1	-78.2
Br.Cc1csc(=Nc2ccccc2)n1C	-2.07
CC(C)c1nnc(NC(=O)c2ccc(S(=O)(=O)N3CCOCC3)cc2)s1	6.52
Cc1onc(-c2ccccc2)c1-c1nnc(CN2CCN(S(=O)(=O)c3ccccc3F)CC2)o1	-28.4
COc1cccc(OC)c1C(=O)Nc1ccccc1N1CCCCC1	-17.4
CC/C(=N/N=C(\CC)c1ccccc1)c1ccccc1	5.16
COc1ccc(C2SCC(=O)Nc3c2c(C)nn3-c2ccccc2)cc1 (centres unmarked)	-7.35
CCc1cc(=O)oc2cc(OCC(=O)N3C[C@H]4C[C@@H](C3)c3cccc(=O)n3C4)ccc12	8.87
CCOC(=O)N1CCN(CC(O)COc2cc(C)ccc2C(C)C)CC1.Cl (centres unmarked)	-26.8
CCn1cnc2cc(NCc3ccc(N(C)C)cc3)ccc21	-8.28
C=CCC(CC=C)(C(=O)O)c1ccccc1	-8.46
S=c1[nH]c(-c2ccccc2)cs1	66.4
CC(C)Cc1ccc(CN2CCCC(NC(=O)CCN3CCCCC3=O)C2)cc1 (centres unmarked)	-45.3
Cc1ccc(C(=O)N2CCN(c3ncccn3)CC2)o1	13.4
Nc1c(Cl)c(Cl)nc(C(=O)OCC(=O)NC2CCCCC2)c1Cl	-58.2
O=C(Nc1ccc(Br)cc1)C1C2C=CC3(O2)C1C(=O)N(CCN1CCOCC1)C3C(=O)NC1CCCCC1 (centres unmarked)	-3.6
N#C/C(=N\Nc1ccccc1[N+](=O)[O-])C(=N)N1CCCCC1	33.8

SMILES	hERG current change (%, negative = inhibition) at 10uM [%]
COc1nnc(-c2ccc(C)c(S(=O)(=O)NCC3CCCO3)c2)c2ccccc12 (centres unmarked)	-69.5
O=C(c1ccc(NS(=O)(=O)c2cccc([N+](=O)[O-])c2)cc1)N1CCCCCC1	-23.1
Cc1cc(Cl)c(OCCOCCN2CCCC(C)C2)c(Br)c1.O=C(O)C(=O)O (centres unmarked)	-61.8
Cc1ccc(C(=O)N/C(=C/c2ccco2)C(=O)NCCCn2ccnc2)cc1	-64.7
O=C(CCc1nnc2ccc(NCc3ccco3)nn12)Nc1ccc(F)cc1F	-4.76
CCC(=O)N1N=C(c2ccc(NS(C)(=O)=O)cc2)CC1c1ccc(N(C)C)cc1 (centres unmarked)	-66.2
CCCC(=O)Nc1sc2c(c1C#N)CCCC2	4.29
CCc1ccccc1NC(=O)CNC(=O)CSC(=S)N1CCCC1	-3.17
OCCC1CN(Cc2ccc(C(F)(F)F)cc2)CCN1Cc1ccccc1 (centres unmarked)	-56.8
O=C(NCCOc1cccc2cccnc12)c1cccs1	-12.8
Cc1sc2ncnc(OCC(=O)NCc3cccs3)c2c1C	6.03
Cc1cc(Cl)c(OCCOCCN2CCNCC2)c(Cl)c1.O=C(O)C(=O)O	-7.47
Cc1nc2c(C#N)cnn2c2c1CCN(Cc1ccccc1)N2C	-58
CNc1ccc(Br)cc(C(=O)/C=C/c2cccc(OC)c2)c1=O	-1.19
CCCOC(=O)c1cccc(NC(=O)COc2ccc([N+](=O)[O-])cc2)c1	-26.9
O=C(NCC1CCCO1)c1ccc(Oc2ccc([N+](=O)[O-])cc2Cl)cc1 (centres unmarked)	-41.6
CCOC(=O)c1cc(-c2ccccc2)sc1NC(=O)C(C)C	13.8
CN(C)S(=O)(=O)c1cccc(NC(=O)c2cc([N+](=O)[O-])ccc2N2CCCCC2)c1	-53
Cc1cccc(NC(=O)CSc2nc3nc(C)cc(C)n3n2)c1	-32.6
O=C(NCc1ccccn1)C1CCCN(Cc2cnn(-c3ccccc3)c2-n2cccc2)C1 (centres unmarked)	-24.5
COc1ccc(S(=O)(=O)N2CCCC(C(=O)N3CCN(c4ccccc4)CC3)C2)cc1Cl (centres unmarked)	-62
Oc1c(Cl)cc(Cl)cc1/C=N/c1nccs1	-11.8
CCOC(=O)c1ccc(S(=O)(=O)N2CCC(C(=O)NCc3ccccc3OC)CC2)cc1	-22.5
CN(CC(=O)Nc1ccccc1C(F)(F)F)C(=O)CC1OC(=O)c2ccccc21 (centres unmarked)	9.27
COCc1cc(C)nc(SCC(=O)c2ccc(O)c(O)c2)c1C#N	6.86
Clc1ncnc2scc(-c3ccc(Br)cc3)c12	7.97
